Measured values published in the supplement of paper PMC13380429.

Tested on: Vero E6 infected with SARS-CoV-2
Experiment: inhibition of SARS-CoV-2 cytopathic effect; higher = more antiviral protection, active = above 15
Conditions: 48 h

Measured: inhibition of SARS-CoV-2 cytopathic effect

Brc1c(NC2=NCCN2)ccc2nccnc12 [brimonidine]
inactive: 1 nM 4.55% | 8.33 nM 0.66% | 100 nM 0.75% | 833.33 nM 2.72% | 10000 nM 0.94%

COc1cc(COc2cc(N)c(Cl)cc2C(=O)CCC2CCN(CCNS(C)(=O)=O)CC2)cc(OC)c1
active: 10000 nM 28.3%
inactive: 1 nM 0.91% | 8.33 nM 2.62% | 100 nM -0.09% | 833.33 nM 2.63%

CC[C@@H](CO)NCCN[C@@H](CC)CO [ethambutol]
inactive: 1 nM 3.83% | 8.33 nM 4.26% | 100 nM 4.86% | 833.33 nM 5.12% | 10000 nM 2.55%

C[N+](C)(C)CCOC(N)=O [carbachol]
inactive: 1 nM 1.16% | 8.33 nM 1.84% | 100 nM -1.48% | 833.33 nM 2.68% | 10000 nM 4.16%

CC(C)(C)C#Cc1cc(N(C(=O)[C@H]2CC[C@H](C)CC2)[C@H]2CC[C@@H](O)CC2)c(C(=O)O)s1
inactive: 1 nM 1.62% | 8.33 nM 2.19% | 100 nM -0.17% | 833.33 nM 1.33% | 10000 nM 1.51%

Cc1ccc(C(=O)Nc2ccc(CN3CCN(C)CC3)c(C(F)(F)F)c2)cc1C#Cc1cnc2[nH]ncc2c1
inactive: 1 nM 1.62% | 8.33 nM 6.08% | 100 nM 4.44% | 833.33 nM -8.47% | 10000 nM -20.9%

CC(C)C(=O)Nc1ncc(-c2cc(C(F)F)nn2-c2c(Cl)cccc2Cl)s1
inactive: 1 nM 0.32% | 8.33 nM 2.58% | 100 nM -0.32% | 833.33 nM -2.46% | 10000 nM -5.83%

C=CCN1CC[C@]23c4c5ccc(O)c4O[C@H]2/C(=N/NC(=O)c2ccccc2)CC[C@@]3(O)[C@H]1C5 [naloxone-benzoylhydrazone]
inactive: 1 nM -0.04% | 8.33 nM 0.97% | 100 nM 0.75% | 833.33 nM 5.45% | 10000 nM 0.69%

CN1CCN(CCCN2c3ccccc3Sc3ccc(C(F)(F)F)cc32)CC1 [trifluoperazine]
inactive: 1 nM -0.89% | 8.33 nM 1.64% | 100 nM -3.09% | 833.33 nM -4.01% | 10000 nM 14.5%

N#CCCCSC(=N)N [kevetrin]
inactive: 1 nM -0.54% | 8.33 nM -2.73% | 100 nM -3.7% | 833.33 nM -3.14% | 10000 nM -0.14%

O=C(O)COc1nn(Cc2ccccc2)c2ccccc12 [bendazac]
inactive: 1 nM -1.4% | 8.33 nM 2.21% | 100 nM 0.57% | 833.33 nM -1.97% | 10000 nM -2.52%

OC(c1ccccc1)(c1ccccc1)C1CCNCC1 [azacyclonol]
inactive: 1 nM -0.3% | 8.33 nM 1.56% | 100 nM -2.53% | 833.33 nM -0.09% | 10000 nM -3.58%

CC[C@@H](C(=O)[C@@H](C)[C@@H](O)[C@H](C)[C@@H]1O[C@@H]([C@@H](CC)C(=O)O)CC[C@@H]1C)[C@H]1O[C@]2(C=C[C@@H](O)[C@]3(CC[C@@](C)([C@H]4CC[C@](O)(CC)[C@H](C)O4)O3)O2)[C@H](C)C[C@@H]1C [Salinomycin (Procoxacin)]
active: 833.33 nM 50.9% | 10000 nM 57%
inactive: 1 nM -2.73% | 8.33 nM 0.16% | 100 nM 4.82%

O=C(CCCN1CCC2(CC1)C(=O)N(Cc1cccc(F)c1)CN2c1ccccc1)c1ccc(F)cc1 [3'-fluorobenzylspiperone]
active: 10000 nM 71.7%
inactive: 1 nM 1.1% | 8.33 nM 1.76% | 100 nM 1.3% | 833.33 nM 4.46%

CC(C)[C@](O)(c1ccc2cc(OC(F)F)c(OC(F)F)cc2c1)c1c[nH]nn1
inactive: 1 nM -0.91% | 8.33 nM 2.28% | 100 nM 2.85% | 833.33 nM 5.3% | 10000 nM 6.8%

CCN(CCO)CCCOc1ccc2c(Nc3cc(CC(=O)Nc4cccc(F)c4)[nH]n3)ncnc2c1 [barasertib-HQPA]
inactive: 1 nM -1.93% | 8.33 nM -0.82% | 100 nM -3.04% | 833.33 nM -4.18% | 10000 nM -5.49%

C[C@@H](O[C@H]1OCCN(Cc2nn[nH]c2CN(C)C)[C@H]1c1ccc(F)cc1)c1cc(C(F)(F)F)cc(C(F)(F)F)c1
inactive: 1 nM -0.75% | 8.33 nM -1.76% | 100 nM -0.97% | 833.33 nM -4.49% | 10000 nM 7.29%
